Laboratory results as given in PubChem BioAssay (NCI).
The panel holds about 79,000 compounds, 15% with a hit somewhere; the sample as a whole holds those more often. The source made the active and inactive calls. Rule as the data show it: active = growth inhibition above about 70%; inactive = the rest.

Tests used:
[1] = NCI Yeast Anticancer Drug Screen. Data for the rad52 strain (AID 147);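 also: 0% = growth of vehicle-treated control cultures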; conditions: S. cerevisiae rad52 mutant growth inhibition, hits give high values
Summary of the method: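 Vehicle-treated cultures served as the reference for growth inhibition of compound-exposed yeast bearing a DNA repair mutation.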

[2] = NCI Yeast Anticancer Drug Screen. Data for the wt1 strain (AID 149);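 also: 0% = growth of vehicle-treated wt1 cultures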; conditions: S. cerevisiae wt1 strain (SPY 50644) growth inhibition, hits give high values
Summary of the method: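 Measured: growth of wt1 yeast under compound versus vehicle treatment, reported as inhibition.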

[3] = NCI Yeast Anticancer Drug Screen. Data for the rad50EPP+ strain (AID 151);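 also: 0% = growth of vehicle-treated control cultures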; conditions: S. cerevisiae rad50 mutant strain, hits give high values
Summary of the method: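 In this screen, rad50EPP+ yeast were exposed to compounds. Growth inhibition was scored against vehicle-treated controls.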

[4] = NCI Yeast Anticancer Drug Screen. Data for the mgt1 strain (AID 153); conditions: S. cerevisiae mgt1 mutant growth inhibition, hits give high values
Summary of the method: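 mgt1 strain exposed; growth vs vehicle control recorded as inhibition.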

[5] = NCI Yeast Anticancer Drug Screen. Data for the rad50 strain (AID 155);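 also: 0% = growth of vehicle-only cultures of the same strain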; conditions: S. cerevisiae rad50 strain growth inhibition, hits give high values
Summary of the method: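 Growth of the mutant yeast was measured after compound exposure and referenced to vehicle-treated cultures.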

[6] = NCI Yeast Anticancer Drug Screen. Data for the mec2-1 strain (AID 157); conditions: S. cerevisiae mec2-1 strain, hits give high values
Summary of the method: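 Vehicle-treated cultures served as reference for growth inhibition of compound-exposed mec2-1 yeast.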

[7] = NCI Yeast Anticancer Drug Screen. Data for the rad14 strain (AID 159);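 also: 0% = growth of vehicle-treated control cultures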; conditions: S. cerevisiae rad14 strain growth inhibition, hits give high values
Summary of the method: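 Here, inhibition of yeast growth was measured after compound exposure, using a strain with a genetic defect in DNA damage repair and vehicle-treated cultures as the reference.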

[8] = NCI Yeast Anticancer Drug Screen. Data for the sgs1 mgt1 strain (AID 161);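 also: 0% = growth of cultures given vehicle only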; conditions: S. cerevisiae sgs1 mgt1 strain, hits give high values
Summary of the method: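 Test agents were incubated with a DNA-repair-mutant yeast strain. Growth was then read and compared against vehicle-treated controls.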

[9] = NCI Yeast Anticancer Drug Screen. Data for the CLN2oe strain (AID 163);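 also: 0% = growth of vehicle-only control cultures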; conditions: S. cerevisiae CLN2oe strain, hits give high values
Summary of the method: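 Inhibition relative to vehicle-treated yeast is reported. Cells: strain with genetic alteration in cell-cycle control, grown with compound.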

[10] = NCI Yeast Anticancer Drug Screen. Data for the cln2 rad14 strain (AID 165);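 also: 0% = growth equal to vehicle treated cultures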; conditions: S. cerevisiae cln2 rad14 strain, hits give high values
Summary of the method: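 Each compound was tested on cln2 rad14 yeast. Inhibition of growth was calculated against vehicle-exposed controls.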

[11] = NCI Yeast Anticancer Drug Screen. Data for the bub3 strain (AID 167); conditions: S. cerevisiae bub3 mutant strain, hits give high values
Summary of the method: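 Whole-cell yeast assay. The mutant strain was incubated with compounds, and growth inhibition was determined by comparison with vehicle-treated cells.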

[12] = NCI Yeast Anticancer Drug Screen. Data for the wt2 strain (AID 169);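 also: 0% = growth of vehicle-treated yeast cultures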; conditions: S. cerevisiae wt2 strain growth inhibition, hits give high values
Summary of the method: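 Inhibition of yeast growth was determined after compound treatment, normalised to controls receiving only vehicle.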

[13] = NCI Yeast Anticancer Drug Screen. Data for the mlh1 strain (AID 171);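 also: 0% = growth of vehicle-treated control cultures of the same strain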; conditions: S. cerevisiae mlh1 strain growth inhibition, hits give high values
Summary of the method: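 Vehicle-normalised growth inhibition of a repair- or checkpoint-altered yeast strain following compound treatment.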

[14] = NCI Yeast Anticancer Drug Screen. Data for the sgs1 strain (AID 173);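 also: 0% = growth of vehicle-only control cultures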; conditions: S. cerevisiae sgs1 mutant, hits give high values
Summary of the method: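 Screen format: yeast with repair or checkpoint alterations, compound exposure, growth read relative to vehicle.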

[15] = NCI Yeast Anticancer Drug Screen. Data for the mlh1 rad18 strain (AID 175); conditions: S. cerevisiae mlh1 rad18 strain growth inhibition, hits give high values
Summary of the method: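 Vehicle-treated cultures served as the reference for growth inhibition in a yeast strain carrying DNA damage repair alterations exposed to each compound.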

[16] = at 5.0 µM (retest, dose inferred, filed as 0.5)
[17] = at 50.0 µM (retest, dose inferred, filed as 5.0)

Measured: growth inhibition

Cc1cc(Cl)nc2nc(Cl)c(N)cc12
active: [4]; at 100.0 µM 87% | [7]; at 100.0 µM 78% | [8]; at 50.0 µM 73.5% | [12]; at 100.0 µM 94% | [13]; at 100.0 µM 80% | [15]; [17] 84%
inactive: [1]; at 1.2 µM -8% | [1]; at 3.7 µM -3% | [1]; at 11.0 µM -10% | [1]; at 33.0 µM 16% | [1]; at 100.0 µM 69% | [2]; at 1.2 µM -16% | [2]; at 3.7 µM -7% | [2]; at 11.0 µM -2% | [2]; at 33.0 µM 2% | [2]; at 100.0 µM 27% | [3]; at 1.2 µM -17% | [3]; at 3.7 µM -17% | [3]; at 11.0 µM -13% | [3]; at 33.0 µM 0% | [3]; at 100.0 µM 49% | [4]; at 1.2 µM -14% | [4]; at 3.7 µM -12% | [4]; at 11.0 µM -9% | [4]; at 33.0 µM 20% | [5]; at 1.2 µM -4% | [5]; at 3.7 µM -18% | [5]; [16] 11% | [5]; at 11.0 µM -4% | [5]; at 33.0 µM 8% | [5]; [17] 55% | [5]; at 50.0 µM 38.6% | [5]; at 100.0 µM 51% | [6]; at 1.2 µM -13% | [6]; at 3.7 µM -17% | [6]; [16] 7% | [6]; at 11.0 µM -7% | [6]; at 33.0 µM 32% | [6]; [17] 62% | [6]; at 50.0 µM 62.9% | [6]; at 100.0 µM 44% | [7]; at 1.2 µM 1% | [7]; at 3.7 µM 2% | [7]; at 11.0 µM 1% | [7]; at 33.0 µM 28% | [8]; [16] -11% | [8]; [17] 55% | [9]; at 1.2 µM 4% | [9]; at 3.7 µM 1% | [9]; at 11.0 µM 5% | [9]; at 33.0 µM 6% | [9]; at 100.0 µM 54% | [10]; [16] 29% | [10]; [17] 42% | [10]; at 50.0 µM 22.6% | [11]; at 1.2 µM -20% | [11]; at 3.7 µM -2% | [11]; [16] -24% | [11]; at 11.0 µM -4% | [11]; at 33.0 µM 1% | [11]; [17] 30% | [11]; at 50.0 µM 48.2% | [11]; at 100.0 µM 67% | [12]; at 1.2 µM -22% | [12]; at 3.7 µM -16% | [12]; at 11.0 µM -24% | [12]; at 33.0 µM 21% | [13]; at 1.2 µM -16% | [13]; at 3.7 µM -2% | [13]; at 11.0 µM -2% | [13]; at 33.0 µM 14% | [14]; at 1.2 µM -2% | [14]; at 3.7 µM -6% | [14]; at 11.0 µM -1% | [14]; at 33.0 µM 13% | [14]; at 100.0 µM 63% | [15]; [16] 11%

O=Nc1ccc(Nc2ccccc2)cc1
inactive: [1]; at 1.2 µM -40% | [1]; at 3.7 µM -58% | [1]; at 11.0 µM -71% | [1]; at 33.0 µM -11% | [2]; at 1.2 µM -33% | [2]; at 3.7 µM -26% | [2]; at 11.0 µM -13% | [2]; at 33.0 µM 28% | [3]; at 1.2 µM -14% | [3]; at 3.7 µM -10% | [3]; at 11.0 µM 29% | [4]; at 1.2 µM -50% | [4]; at 3.7 µM -60% | [4]; at 11.0 µM -32% | [4]; at 33.0 µM 63% | [5]; at 1.2 µM -41% | [5]; at 3.7 µM -45% | [5]; [16] 2% | [5]; at 11.0 µM -32% | [5]; at 33.0 µM 39% | [5]; [17] 30% | [6]; at 1.2 µM -33% | [6]; at 3.7 µM -38% | [6]; [16] -10% | [6]; at 11.0 µM -35% | [7]; at 1.2 µM -23% | [7]; at 3.7 µM -28% | [7]; at 11.0 µM -44% | [7]; at 33.0 µM 37% | [8]; [16] -5% | [8]; [17] 13% | [9]; at 1.2 µM -44% | [9]; at 3.7 µM -35% | [9]; at 11.0 µM -5% | [10]; [16] 29% | [10]; [17] 68% | [11]; at 1.2 µM -31% | [11]; at 3.7 µM -14% | [11]; [16] 4% | [11]; at 11.0 µM -16% | [12]; at 1.2 µM -52% | [12]; at 3.7 µM -47% | [12]; at 11.0 µM -59% | [12]; at 33.0 µM 54% | [13]; at 1.2 µM -42% | [13]; at 3.7 µM -36% | [13]; at 11.0 µM -26% | [14]; at 1.2 µM -40% | [14]; at 3.7 µM -42% | [14]; at 11.0 µM -28% | [14]; at 33.0 µM 55% | [15]; [16] 26%
active: [1]; at 100.0 µM 96% | [2]; at 100.0 µM 97% | [3]; at 33.0 µM 97% | [3]; at 100.0 µM 96% | [4]; at 100.0 µM 97% | [5]; at 50.0 µM 88.8% | [5]; at 100.0 µM 95% | [6]; at 33.0 µM 84% | [6]; [17] 95% | [6]; at 50.0 µM 91% | [6]; at 100.0 µM 97% | [7]; at 100.0 µM 96% | [8]; at 50.0 µM 93.2% | [9]; at 33.0 µM 97% | [9]; at 100.0 µM 96% | [10]; at 50.0 µM 86.3% | [11]; at 33.0 µM 97% | [11]; [17] 91% | [11]; at 50.0 µM 90.5% | [11]; at 100.0 µM 97% | [12]; at 100.0 µM 97% | [13]; at 33.0 µM 83% | [13]; at 100.0 µM 96% | [14]; at 100.0 µM 97% | [15]; [17] 93% | [15]; at 50.0 µM 89.5%

CCC(C)(c1ccc(O)c(C)c1)c1ccc(O)c(C)c1
active: [1]; at 33.0 µM 98% | [1]; at 100.0 µM 98% | [2]; at 33.0 µM 98% | [2]; at 100.0 µM 99% | [4]; at 33.0 µM 97% | [4]; at 100.0 µM 99% | [5]; at 33.0 µM 97% | [5]; [17] 87% | [5]; at 50.0 µM 92% | [5]; at 100.0 µM 97% | [6]; at 33.0 µM 98% | [6]; [17] 90% | [6]; at 50.0 µM 93.3% | [6]; at 100.0 µM 98% | [7]; at 33.0 µM 98% | [7]; at 100.0 µM 98% | [8]; [17] 98% | [8]; at 50.0 µM 93.8% | [9]; at 33.0 µM 97% | [9]; at 100.0 µM 98% | [10]; [16] 81% | [10]; [17] 100% | [10]; at 50.0 µM 92.7% | [11]; at 33.0 µM 97% | [11]; [17] 99% | [11]; at 50.0 µM 92.2% | [11]; at 100.0 µM 98%
inactive: [1]; at 1.2 µM -36% | [1]; at 3.7 µM -19% | [1]; at 11.0 µM 42% | [2]; at 1.2 µM -17% | [2]; at 3.7 µM -23% | [2]; at 11.0 µM 29% | [3]; at 1.2 µM -31% | [3]; at 3.7 µM -38% | [3]; at 11.0 µM -43% | [3]; at 33.0 µM -41% | [3]; at 100.0 µM 12% | [4]; at 1.2 µM -49% | [4]; at 3.7 µM -39% | [4]; at 11.0 µM 14% | [5]; at 1.2 µM -30% | [5]; at 3.7 µM -28% | [5]; [16] 40% | [5]; at 11.0 µM 52% | [6]; at 1.2 µM -66% | [6]; at 3.7 µM -45% | [6]; [16] 42% | [6]; at 11.0 µM 43% | [7]; at 1.2 µM -38% | [7]; at 3.7 µM -43% | [7]; at 11.0 µM 15% | [8]; [16] -3% | [9]; at 1.2 µM -36% | [9]; at 3.7 µM -28% | [9]; at 11.0 µM 45% | [11]; at 1.2 µM -27% | [11]; at 3.7 µM -13% | [11]; [16] 13% | [11]; at 11.0 µM 47%
